“And” between values parts separate entries of the source, which are not always exact repeats. Identical values can stand only once. Where a structure was tested more than once in an assay, its records may differ in their call. The source made the active and inactive calls. How the source made its calls: active means hit-call score of the fitted dose curve at least 0.9, where 1 is the maximum; inactive means score below 0.9.

This experiment in a line: BSK_hDFCGF_Proliferation: Cell Proliferation Assessment in the BioMAP Diversity Plus: hDFCGF Assay (AID 2283059).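 Further: curves fitted for both rise and fall of signal versus DMSO baseline.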 As to conditions: primary human foreskin fibroblasts. The protocol: BSK_hDFCGF is a cell-based, multiplexed-readout assay that uses foreskin fibroblast, a human skin primary cell, with measurements taken at 24 hours after chemical dosing in a 96-well plate.BSK_hDFCGF_Proliferation is an assay component measured in the BSK_hDFCGF assay. It measures […] related to cell proliferation using Sulforhodamine staining technology.Data from the assay component BSK_hDFCGF_Proliferation was analyzed into 1 assay endpoint. This assay endpoint, BSK_hDFCGF_Proliferation, was analyzed with bidirectional fitting relative to DMSO as the negative control and baseline of activity. Using a type of viability reporter, measures of total protein for gain or loss-of-signal activity can be used to understand the viability at the cellular-level. Furthermore, this assay endpoint can be referred to as a secondary readout, because this assay has produced multiple assay endpoints where this one serves a viability function. To generalize the intended target to other relatable targets, this assay endpoint is annotated to the cell cycle intended target family, where the subfamily is proliferation.
The levels of cell surface (or secreted, indicated by the prefix "s") biomarker endpoints were measured by ELISA. Overt cytotoxicity to cells in confluent adherent cultures (all systems other than the BT system) was assessed by measuring total protein levels using sulforhodamine B (SRB) staining in parallel cultures at the time of biomarker measurements, indicated as SRB endpoints. For proliferation assays for adherent cell types, individual cell types are cultured at sub-confluence and relative cell numbers quantified by SRB staining at time points optimized for each system (48 h: 3C and CASM3C systems; 72 h: BT and HDF3CGF systems; 96 h: SAg system). SRB was performed by staining cells with 0.1% SRB after fixation with 10% TCA and reading wells at 560 nm.Viability and proliferation of PBMC (T cells) was quantified by Alamar Blue reduction for the SAg and BT systems. For PBMC viability (referred to as PBMC Cytotoxicity within the assay endpoint names), cells were plated (75,000/well in a 96-well plate) and then chemical samples added for 1 h before addition of activators, SEB and TSST-1 (20 ng/mL final concentration each). Cells were incubated for 90 h. Then, Alamar Blue (20 uL/well) (Invitrogen, Cat DAL1100) was added for 6 h, and the plates were read with a fluorescence microplate reader at 546/580 nm (excitation/emission). For PBMC proliferation, cells were plated and activated as above but incubated for only 16 h prior to addition of Alamar Blue. Plates were read after 6 h.
As usually defined, the AC50 is the midpoint of the concentration-response curve, whichever way the signal moves. For the compound `CN(C)C(=S)SSC(=S)N(C)C`, the AC50 is 2.76 µM (active).
For the compound `Cc1c(F)c(F)c(COC(=O)C2C(/C=C(\Cl)C(F)(F)F)C2(C)C)c(F)c1F` (stereo not given), the AC50 is 10.8 µM (active).
For the compound `O=C(O)c1nc(Cl)ccc1Cl`, the result was inactive.
As for `N#CC(CCc1ccc(Cl)cc1)(Cn1cncn1)c1ccccc1` (stereo not given), the AC50 was 1.78 µM (active).
For the compound `COC(=O)N(OC)c1ccccc1COc1ccn(-c2ccc(Cl)cc2)n1`, the AC50 was 1.84 µM (active).
As to `O=C(Nc1ccccc1)Nc1ccnc(Cl)c1`, the result was inactive.
In the case of `CCOc1cc(Oc2ccc(C(F)(F)F)cc2Cl)ccc1[N+](=O)[O-]`, the AC50 is 10.6 µM (active).
In the case of `CC(Oc1ccc(Cl)cc1Cl)C(=O)O` (stereo not given), the outcome was inactive.
In the case of `C#CCOS(=O)OC1CCCCC1Oc1ccc(C(C)(C)C)cc1` (stereo not given), the AC50 was 2.73 µM (active).
For the compound `CC(C)C1(C)N=C(c2nc3ccccc3cc2C(=O)O)NC1=O` (stereo not given), the outcome was inactive.
On the same count and under the same terms, with `COC(=O)c1ccccc1C(=O)OC` the entry was “inactive”.
In the case of `CCCCNC(=O)OCC#CI`, the AC50 was 134 nM (active) and 534 nM (active).
On to `CC(C)Oc1cc(-n2nc(C(C)(C)C)oc2=O)c(Cl)cc1Cl`, for which the AC50 is 29.5 µM (active).
Consider `CCOC(=O)CC(SP(=S)(OC)OC)C(=O)OCC` (stereo not given), for which the outcome was inactive.
On to `COP(=S)(OC)Oc1nc(Cl)c(Cl)cc1Cl`, for which the AC50 is 28.2 µM (active).
In the case of `CCNc1nc(Cl)nc(NC(C)C)n1`, the outcome was inactive.
Consider `CCON=C(CC)C1=C(O)CC(c2c(C)cc(C)cc2C)CC1=O` (stereo not given), for which the result was inactive.
On the same count and under the same terms, the same measure for `N#Cc1nn(-c2c(Cl)cc(C(F)(F)F)cc2Cl)c(N)c1S(=O)C(F)(F)F` (stereo not given): “inactive”.
On to `COC(=O)C(C)Oc1ccc(Oc2ccc(Cl)cc2Cl)cc1` (stereo not given), for which the outcome was inactive; the AC50 was 29.5 µM (active) and 36.7 µM (active).
Take `CCOP(=S)(OCC)SCn1c(=O)oc2cc(Cl)ccc21`: the AC50 is 15.5 µM (active).
`CO/C=C(/C(=O)OC)c1ccccc1Oc1cc(Oc2ccccc2C#N)ncn1`: the AC50 was 30.2 µM (active) and 34.3 µM (active) and 25.5 µM (active); the result was inactive.
In the case of `N#Cc1cc(Br)c(O)c(Br)c1`, the outcome was inactive.
On the same count and under the same terms, with `CCCCOC(=O)c1ccccc1C(=O)OCCCC` the entry was “inactive”.
Turning to `Fc1ccc(Oc2ccnc3cc(Cl)cc(Cl)c23)cc1`, the AC50 is 11.7 µM (active).
Consider `CON(C)C(=O)Nc1ccc(Cl)c(Cl)c1`, for which the outcome was inactive.
As to `O=C(O)COc1nc(Cl)c(Cl)cc1Cl`, the outcome was inactive.
With `CCOC(=O)C(Cl)Cc1cc(-n2nc(C)n(C(F)F)c2=O)c(F)cc1Cl` (stereo not given), the outcome was inactive.
In the case of `COc1ccc(C(c2ccc(OC)cc2)C(Cl)(Cl)Cl)cc1`, the AC50 was 6.21 µM (active).
On the same count and under the same terms, the same measure for `CCCCC(CC)COC(=O)c1ccccc1C(=O)OCC(CC)CCCC` (stereo not given): 4.85 µM (active); for `CCc1nn(C)c(C(=O)NCc2ccc(C(C)(C)C)cc2)c1Cl`: 20 µM (active).
For the compound `Cc1cc(Cl)ccc1OCC(=O)O`, the result was inactive.
On to `CNC(=S)S`, for which the AC50 was 20 µM (active).
`CC(C)(C)c1ccc(CSc2cnn(C(C)(C)C)c(=O)c2Cl)cc1`: the AC50 was 4.68 µM (active).
On the same count and under the same terms, with `Cc1ccc(-c2c(Cl)nc(C#N)n2S(=O)(=O)N(C)C)cc1` the figure was 17 µM (active).
For `CCNc1nc(Cl)nc(NCC)n1`, the outcome was inactive.
Take `CC1=C(C(=O)Nc2ccccc2)SCCO1`: the outcome was inactive.
For `CCCC1COC(Cn2cncn2)(c2ccc(Cl)cc2Cl)O1` (stereo not given), the AC50 is 4.49 µM (active).
On to `COc1nc(C)nc(NC(=O)NS(=O)(=O)c2ccccc2CCC(F)(F)F)n1`, for which the outcome was inactive.

For the origin of these results see PubChem BioAssay (EPA / NIEHS).
